Assay outcomes as filed in PubChem.
Pf growth 96h – Primary qHTS for delayed death inhibitors of the malarial parasite plastid, 96 hour incubation | AID 504834, 2011 | 6.9% of 320,000 active | P. falciparum luciferase reporter growth, 96 h | Potency, µM (series often up to 28.7 µM), without a hit: at the highest dose activity change, negative = inhibition, hits mostly inhibitors; further: potency means the concentration at half of the fitted maximal effect; on the % scale 0 is the no-effect control and ±100 the full control effect
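Two-generation exposure (96 h) targets delayed-death phenotype. Reporter parasites carrying integrated firefly luciferase, in red cells at 2% hematocrit and 0.05% parasitemia final, kept at 37 C, 5% CO2; luminescence loss indicates inhibition.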
Shiga toxin inh – A qHTS for Small Molecule Inhibitors of Shiga Toxin | Vero cells, Shiga toxin protein synthesis inhibition reporter | inhibition, % at 38.7 µM | 9.2% of 290,000 active | AID 2315, 2010; in the data active means inhibition mostly above about 28%, no sharp cut-off; inactive means mostly below about 43%; further: 0% is about no effect
SARS PLP yeast – qHTS of Yeast-based Assay for SARS-CoV PLP. S. cerevisiae expressing SARS-CoV PLpro, growth rescue. Potency, µM (top dose mostly 32.9 µM), for inactives: top-dose activity, positive = growth rescue, most hits filed as activators. 0.19% of 330,000 active; calls by dose curve; further: potency means the concentration at half of the fitted maximal effect; 0% is about no effect; nearly all actives have a fitted effect of over 55% in size
Pf growth 48h – Primary qHTS for delayed death inhibitors of the malarial parasite plastid, 48 hour incubation; AID 504832, 2011; Potency, µM (top dose mostly 28.7 µM), without a hit: top-dose activity change, negative = inhibition, hits mostly inhibitors; 5.9% of 310,000 active; P. falciparum luciferase growth in erythrocytes, 48 h; further: potency means the concentration at half of the fitted maximal effect; on the % scale 0 is the no-effect control and ±100 the full control effect
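Compounds are pin-transferred into medium, infected erythrocytes (2% hematocrit, 0.1% parasitemia final) are added, and plates sit one parasite generation at 37 C in 5% CO2. Detection reagent is then added and luminescence measured.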
NS1 function inh – qHTS Assay for Inhibitors of Influenza NS1 Protein Function | 0.4% of 270,000 active | AID 2326, 2010 | Potency, µM (top dose mostly 46.1 µM), inactives show at the highest dose activity, positive = more growth; calls by dose curve; further: potency means the concentration at half of the fitted maximal effect; actives are rising curves; nearly all actives have a fitted effect of over 50% in size
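Read-out: OD600 growth recovery of NS1-expressing budding yeast. Cells grown overnight at 30C in -URA glucose medium, washed, resuspended and diluted 1:100 in 2% galactose assay medium, pH 6.0. Same strain lacking NS1 served as positive control.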
Cycloheximide cs – Cycloheximide Counterscreen for Small Molecule Inhibitors of Shiga Toxin. 12% of 300,000 active. AID 2314, 2010. cell reporter, cycloheximide protein synthesis inhibition counterscreen. max response, %; in the data active means max response mostly above about 13%, no sharp cut-off; inactive means mostly below about 14%; further: read at 38.3 µM for the half of the compounds with a filed dose; 0% is about no effect
An asterisk follows results filed as active; i = inactive; ? = inconclusive; · = not tested or not shown; [ ] = remark or other dose. Hits are enriched below; roughly 21% of the tested compounds scored in any of these assays. Unless noted, the call rests on the fitted dose curve; in most records, active means well fitted inhibition curve with a large enough effect; inconclusive means small, poorly fitted or top-dose-only effect, or another doubt; inactive means no such curve, though single readings can be large or run the other way.

SMILES | Pf growth 96h | Shiga toxin inh | SARS PLP yeast | Pf growth 48h | NS1 function inh | Cycloheximide cs
Nc1ccc(Nc2ccccc2N)cc1 | -24.2% | 14.2 | -7.0% | ? | 13.5% | 7.2
CCC(=O)N1CCc2cc(Br)cc(S(=O)(=O)NCc3ccccc3OC)c21 | ? | -12.8 | -0.6% | 6.3% | 10.0% | -2.8
O=C1CC(c2ccco2)CC(O)=C1C=Nc1ccc(Br)cc1 (stereo not drawn) | · | -4.8 | -10.3% | -11.5% | -1.4% | 11.1
O=C(NCc1ccccn1)c1cc2ccccn2n1 | ? | 27.3 | -17.0% | · | -6.3% | 11.2
O=C(NC1CCCCC1)C(c1cccs1)N(CCCN1CCOCC1)C(=O)c1ccc(-c2ccccc2)[nH]1 (stereo not drawn) | 3.2% | 55.8* | -0.4% | 1.65µM* | -2.7% | 18.8*
COc1cc(/C=N/Nc2ccc3ccccc3c2)ccc1OC(=O)c1ccco1 | ? | 40.8* | -26.0% | ? | 2.1% | 28.8*
CS(=O)CSc1nc2c(cc1C#N)CCCC2 (stereo not drawn) | ? | -9.5 | -1.6% | 19.7% | 4.9% | 10.0
COc1ccc(Br)cc1CN(C)C(=O)c1cnc(C)cn1 | 2.9% | -4.7 | 0.1% | -0.3% | -2.0% | -5.2
CCCCn1c(N)c(N(CC(C)C)C(=O)C2CC(=O)N(c3ccc(C)cc3)C2)c(=O)[nH]c1=O (stereo not drawn) | -0.9% | · | 9.2% | ? | · | ·
CCOc1ccc(-c2csc3ncn(-c4ccc(OC)cc4)c(=O)c23)cc1 | 406.3% | 10.8 | -0.2% | ? | -1.2% | -1.6
CCOC(=O)n1c(SCC(N)=O)nc2ccccc21 | ? | -2.3 | 7.4% | 13.8% | -13.5% | 1.0
CC(=O)c1cccc(NC(=O)NC(C)C2CCCO2)c1 (stereo not drawn) | ? | -4.8 | 2.5% | 4.7% | -2.4% | 2.7
CCOC(=O)c1ccc(NC(=O)N2CCc3ccccc32)cc1 | · | 58.4* | -3.2% | 64.0% | -4.6% | 28.6*
Cc1ccc(CN2CCN(C)CC2)c(C)c1 | 2.94µM* | -2.7 | 5.1% | 16.4% | 6.4% | -4.9
Brc1ccc(-c2csc(/N=C/N3CCOCC3)n2)cc1 | 66.3% | 49.1 | -16.6% | 75.4% | -52.0% | 35.7*
CCc1cc2c(SCC(=O)c3cccs3)ncnc2s1 | 104.1% | -14.9 | 0.0% | -8.2% | 3.7% | 15.9*
Cc1ccc(OCc2ccc(C(=O)O)o2)c([N+](=O)[O-])c1 | 106.3% | 21.9 | 0.9% | 39.6% | 6.7% | 13.3*
CCOc1ccc(NCc2cccn2-c2nnc(N3CCC(C(=O)NCCCN4CCCCC4)CC3)s2)cc1 | ? | 22.7* | -4.3% | -19.8% | -3.5% | 16.7*
CC1CCc2cc(F)cc3c(O)c(C(=O)NCCN(C)C)c(=O)n1c23 (stereo not drawn) | 9.28µM* | -3.3 | 0.0% | 0.0% | 0.3% | -3.4
O=C(NC1CCCCCC1)c1ccc(=O)n(Cc2ccccc2)n1 | ? | 21.3 | -2.7% | -26.5% | · | -3.0
Cc1cccn2c(=O)c3cc(C(=O)NCC4CCCO4)c(=N)n(CC4CCCO4)c3nc12 (stereo not drawn) | -5.6% | -9.0 | 1.0% | -21.1% | -10.5% | -5.4
Nn1c(=O)[nH]c2ccccc2c1=O | 44.4% | -11.2 | 5.0% | 38.5% | 3.6% | -4.0
COc1cc2c(cc1OC)CN(CC(=O)Nc1ccc(Cl)c(S(=O)(=O)N(C)C)c1)CC2 | ? | 23.6 | -1.0% | 13.1µM* | · | 7.2
CN1C(=O)C(Cc2c[nH]c3ccccc23)NC1=S (stereo not drawn) | · | 47.3* | · | · | · | 30.0*
O=c1c2cccnc2[nH]c(=S)n1CCCN1CCN(c2ccc(F)cc2)CC1 | · | -13.2 | 7.7% | 8.0% | -8.1% | -1.2
SMILES | Pf growth 96h | Shiga toxin inh | SARS PLP yeast | Pf growth 48h | NS1 function inh | Cycloheximide cs
CC(C)(CO)Nc1nc(Cl)nc(NC2CCCCC2)n1 | -4.0% | 27.3 | 1.4% | 16.1% | -2.9% | 20.3*
COc1cc(/C=C2\SC(c3ccc(C)cc3)=NC2=O)ccc1O | ? | 52.1* | -10.2% | ? | -3.0% | 23.5*
Cc1ccc(-c2nc(P(=O)(c3ccccc3)c3ccccc3)c(N3CCOCC3)o2)cc1 | 10.4µM* | 13.3 | 2.3% | 10.4µM* | -5.0% | -6.0
CNC(=O)Oc1ccc2c(c1)C(=O)c1ccccc1CO2 | 47.5% | 61.7 | -22.4% | · | -93.1% | 15.5*
O=C(Cc1csc(NC(=O)c2ccc(F)cc2)n1)NO | 8.28µM* | 17.5 | 0.8% | ? | · | 12.8
Cc1ccc(C(=O)Nc2cccc(C(=O)N3CCOCC3)c2)cc1Cl | -27.0% | 36.0 | 3.3% | 25.2% | 14.5% | 16.5*
Fc1cccc(Cl)c1CNCc1cccnc1 | 11.7µM* | 16.8 | 9.0% | 10.6% | 8.8% | -0.9
CCC1=C(OC(=O)N(CC)CC)N2C(=O)OC(=NCCc3c[nH]c4ccccc34)[C@]2(Cc2ccccc2)[C@H]2C1=CC[C@H]1C(=O)N(C)C(=O)[C@H]12 | 11.7µM* | 8.9 | 2.6% | 10.4µM* | -17.3% | -6.0
COc1ccc(Nc2cc(Nc3ccccc3)ncn2)cc1 | 1.3% | 48.9* | -2.8% | 94.0% | -2.2% | 31.4*
O=C(NCc1cccc(CNC(=O)C(=O)NCc2ccco2)c1)C(=O)NCc1ccco1 | ? | -12.5 | -0.4% | 23.9% | · | 6.9
COc1ccc(-n2ncc(C(C)NS(=O)(=O)c3cc(F)ccc3C)c2C)cc1 (stereo not drawn) | 5.6% | -4.0 | 0.8% | -10.2% | 13.9% | 20.8*
O=C(Nc1cccnc1)Nc1ccc2c(c1)OCO2 | · | 88.0* | -12.1% | 131.6% | -5.5% | 43.3*
COC(=O)c1sc(NC(=O)c2ccco2)nc1C | 8.8% | 52.1 | -0.6% | 39.7% | -43.2% | 11.7
COc1ccc(C(=O)CNc2ccccc2Br)cc1 | ? | 73.7* | 0.1% | 32.7% | -9.5% | 41.1*
CCCN(/C=N/c1sc2c(c1C#N)CCCCC2)CCC | 0.5% | 18.5 | 14.0% | ? | -0.9% | 15.8
CC(C)(C)OC(=O)NCc1ccc(CNC(=O)c2[nH]cnc2C(=O)NCC(=O)OCc2ccccc2)cc1 | 5.0% | 9.3 | 6.6% | -17.2% | 4.5% | 6.8
Cc1ccc(S(=O)(=O)N2[C@@H](c3ccc(F)cc3)C(C(=O)O)=CC[C@H]2c2cccs2)cc1 | ? | · | -2.0% | ? | · | ·
O=C1C(Cc2c[nH]c3ccccc23)NC(=S)N1Cc1ccccc1 (stereo not drawn) | 13.1µM* | 3.8 | -2.0% | ? | 6.3% | -6.6
CCC(C(=O)OCC(=O)N(CCOC)c1c(N)n(Cc2ccccc2)c(=O)[nH]c1=O)c1ccccc1 (stereo not drawn) | ? | -10.5 | 1.4% | -5.9% | 10.2% | -1.8
CC(=O)c1ccc(Nc2ccc([N+](=O)[O-])c3nonc23)cc1 | 1.9% | · | -0.6% | -5.7% | -23.0% | 21.5*
CN(C)/C=N/c1sc2c(c1C#N)CCC2 | · | 13.1 | 4.3% | 0.3% | -9.7% | 43.5*
Cc1ccc(S(=O)(=O)N(C)C)cc1-n1c(SCC(=O)Nc2ccc(F)c(F)c2F)nc2ccccc2c1=O | ? | -7.2 | -8.3% | ? | 14.0% | -2.9
O=C(CCN1C(=O)c2ccc(Br)cc2C1=O)NC1CCCCC1 | ? | -5.7 | 7.2% | 7.2% | 16.7% | -7.0
Fc1cccc(NC(=S)NCCc2ccccc2)c1 | 222.3% | 96.3* | ? | 12.2% | -24.4% | 45.4*
